From ChEMBL document CHEMBL4513135, “CO-ADD screening of IQOG CSIS (Spain) compounds”
Measured potencies and affinities stand elsewhere.

Legend:
Klebsiella pneumoniae = details: Concentration 32 ug.mL-1; ASSAY_TEST Inhibition of Bacterial Growth; detection method Absorption (OD600); MEDIA CAMHB; plate type 384well; NBS; CORNING #3640; time 18 hr
Candida albicans = details: 32 ug/mL
Cryptococcus neoformans = details: Concentration 32 ug.mL-1; ASSAY_TEST Inhibition of Fungal Growth; detection method Resazurin; Absorption (OD600-OD570); plate type 384well; NBS; CORNING #3640

SMILES | Inhibition (Klebsiella pneumoniae) [%] | Inhibition (Candida albicans) [%] | Inhibition (Cryptococcus neoformans) [%]
N#Cc1c(-c2ccccc2)c2c(ccc3ccccc32)oc1=O | 13.16 | 0.36 | -9.44
Cn1ccnc1C1c2ccc3cccnc3c2Oc2nc3c(c(N)c21)CCCCC3 (configuration not stated) | 9.25 | 2.52 | -79.42
CC(=O)NC=C1C(=O)OC(C)(C)OC1=O | 18.67 | 0.54 | -4.92
N#Cc1c(N)nc(NCCCC2CCN(Cc3ccccc3)CC2)c(C#N)c1-c1ccccc1 | 32.61 | 1.5 | -34.35
CNCc1cc2ccccc2n1C.Cl | 8.53 | 1.26 | -5.12
N#Cc1cccnc1Cl | 9.13 | -0.53 | -53.41
C1CNCCNCCNCCNC1 | 5.58 | 4.25 | -3.46
COc1ccc2c(c1)cc(CNc1ccccc1)n2C | 12.88 | 1.07 | -85.66
O=c1oc2cc(O)ccc2cc1-c1ccccc1 | 3.33 | -0.21 | -4.62
Cl.NC1(C(=O)O)CC1c1ccccc1 (configuration not stated) | 9.92 | 1.66 | -5.74
N#Cc1cc(C#N)c(N2CCCC2)nc1N | 16.35 | 1.23 | -54.35
N#Cc1c(N)nc(NC2CCN(Cc3ccccc3)CC2)c(C#N)c1-c1ccccc1 | 9.32 | 2.69 | -66.18
N#CC1(Br)C(=NBr)Oc2ccc3ccccc3c2C1c1cccc([N+](=O)[O-])c1 (configuration not stated) | 8.04 | 7.45 | -42.61
N#Cc1cc(C#N)c(N2CCC(Cc3ccccc3)CC2)nc1N | -9.32 | 1.71 | -23.72
CCOC(=O)C1=C(C)Nc2nc3c(c(N)c2C1c1cccc(OC)c1)CCCC3 (configuration not stated) | 2.7 | 5.35 | -90.12
COc1ccc(C2c3c(ccc4ccccc34)OC(=NBr)C2(Br)C#N)cc1 (configuration not stated) | 26.17 | 10.1 | -63.65
N#Cc1c(N)nc(NCc2ccccc2)c(C#N)c1-c1ccccc1 | -1.47 | 0.34 | -28.27
Nc1c2c(nc3c1c1ccccc1n3Cc1ccccc1)CCCC2 | 9.09 | 1.09 | -84.21
COc1ccc(C2c3ccc4ccccc4c3OC(=NBr)C2(Br)C#N)cc1 (configuration not stated) | 6.43 | 2.22 | -24.77
Cc1ccc(C(O)SNNc2ncnc3c2cnn3-c2ccccc2)cc1 (configuration not stated) | 7.03 | 2.59 | -4.5

SMILES | Inhibition (Klebsiella pneumoniae) [%] | Inhibition (Candida albicans) [%] | Inhibition (Cryptococcus neoformans) [%]
C#CCN(C)c1nc(NCCCC2CCN(Cc3ccccc3)CC2)c(C#N)cc1C#N | -7.79 | 3.51 | -58.85
CNCc1cc2cc(OCc3ccccc3)ccc2n1C.Cl | 14.91 | -0.02 | 0.75
N#Cc1c(Cl)nc(N2CCCCC2)c(C#N)c1-c1ccccc1 | -24.06 | 3.22 | -3.56
C#CCN(Cc1ccccc1)c1nc(N)c(C#N)c(-c2ccccc2)c1C#N | -5.74 | 2.73 | -25.11
C=C1CN(Cc2ccccc2)c2c(C#N)c(-c3ccccc3)c(C#N)c(=N)n21 | 17.58 | 2.82 | -53.83
O=C(N/N=C/Cc1ccccc1)c1cc2ccccc2n1Cc1ccccc1 | 4.61 | 1.98 | -1.83
Cl.ClCCCCN1CCCCC1 | -0.73 | -0.33 | -8.6
COC(=O)C1CCN(Cc2ccccc2)CC1 | 4.25 | 4.82 | -2.37
NNC(=O)CCc1c[nH]c2ccccc12 | 5.25 | 0.67 | -3.69
c1ccc(-c2nc3c4cnn(-c5ccccc5)c4ncn3n2)cc1 | 10.22 | -0.93 | -6.06
CSC1=NC(=Cc2cn(C(c3ccccc3)(c3ccccc3)c3ccccc3)c3ccccc23)C(=O)N1C | -25.3 | -0.44 | -10.07
COc1ccccc1C1C(C#N)=C(N)Oc2ccc3ccccc3c21 (configuration not stated) | 9.04 | 2.24 | -18.76
N#Cc1c(Cl)nc(Cl)c(C#N)c1-c1ccccc1 | 19.31 | 34.6 | -43.27
CCOC(=O)c1cc2c(N)c3c(nc2nc1C)CCCC3 | -0.45 | 0.86 | -82.76
OCc1c(-c2ccc(Br)cc2)nc2ccccn12 | 16.84 | 4.83 | -4.79
COc1ccc(CNNC(=O)c2cc3ccccc3[nH]2)cc1O | 4.75 | 0.7 | 0.55
O=C1SC(SCc2ccccc2)=NC1=Cc1ccccc1 | 8.07 | 1.92 | -3.98
CC#CCN(Cc1ccccc1)c1nc(N)c(C#N)c(-c2ccccc2)c1C#N | -4.62 | 3.12 | -26
C#CCNc1ccc(Cl)nn1 | 15.08 | 3.36 | -43.23
